Screening data from PubChem.
Only some compounds are listed: those with a hit (about 1% of all), similar ones and a draw of the others.
RECQ1 inh – qHTS Assay for Inhibitors of RecQ-Like Dna Helicase 1 (RECQ1). AID 2549, 2010. 240,000 tested, 0.54% active. Potency, µM (highest dose often 57.3 µM), actives largely listed as inhibitors. ATP-dependent DNA helicase Q1 (Homo sapiens), P46063. RECQ1 DNA unwinding, red fluorescence kinetic read; note: nearly all actives have a fitted effect of over 30% in size
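50 nM RECQ1T1 preincubated 15 min with compound in Tris pH 8.0 buffer with MgCl2, DTT, Tween-20 and 2.5 ug/ml poly(dI-dC); started with 200 nM TAMRA/BHQ-2 forked duplex and 2 mM ATP. Unwinding read as fluorescence (525/598 nm), two reads 2 h apart.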
BLM helicase inh – qHTS Assay for Inhibitors of Bloom's syndrome helicase (BLM) | RecQ-like DNA helicase BLM (Homo sapiens), P54132 | recombinant BLM DNA unwinding, fluorescence dequenching | Potency, µM (highest dose often 56.1 µM), usual class: inhibitors | 350,000 tested, 0.2% active; note: nearly all actives have a fitted effect of over 35% in size
Target sequence (P54132 whole entry, looked up): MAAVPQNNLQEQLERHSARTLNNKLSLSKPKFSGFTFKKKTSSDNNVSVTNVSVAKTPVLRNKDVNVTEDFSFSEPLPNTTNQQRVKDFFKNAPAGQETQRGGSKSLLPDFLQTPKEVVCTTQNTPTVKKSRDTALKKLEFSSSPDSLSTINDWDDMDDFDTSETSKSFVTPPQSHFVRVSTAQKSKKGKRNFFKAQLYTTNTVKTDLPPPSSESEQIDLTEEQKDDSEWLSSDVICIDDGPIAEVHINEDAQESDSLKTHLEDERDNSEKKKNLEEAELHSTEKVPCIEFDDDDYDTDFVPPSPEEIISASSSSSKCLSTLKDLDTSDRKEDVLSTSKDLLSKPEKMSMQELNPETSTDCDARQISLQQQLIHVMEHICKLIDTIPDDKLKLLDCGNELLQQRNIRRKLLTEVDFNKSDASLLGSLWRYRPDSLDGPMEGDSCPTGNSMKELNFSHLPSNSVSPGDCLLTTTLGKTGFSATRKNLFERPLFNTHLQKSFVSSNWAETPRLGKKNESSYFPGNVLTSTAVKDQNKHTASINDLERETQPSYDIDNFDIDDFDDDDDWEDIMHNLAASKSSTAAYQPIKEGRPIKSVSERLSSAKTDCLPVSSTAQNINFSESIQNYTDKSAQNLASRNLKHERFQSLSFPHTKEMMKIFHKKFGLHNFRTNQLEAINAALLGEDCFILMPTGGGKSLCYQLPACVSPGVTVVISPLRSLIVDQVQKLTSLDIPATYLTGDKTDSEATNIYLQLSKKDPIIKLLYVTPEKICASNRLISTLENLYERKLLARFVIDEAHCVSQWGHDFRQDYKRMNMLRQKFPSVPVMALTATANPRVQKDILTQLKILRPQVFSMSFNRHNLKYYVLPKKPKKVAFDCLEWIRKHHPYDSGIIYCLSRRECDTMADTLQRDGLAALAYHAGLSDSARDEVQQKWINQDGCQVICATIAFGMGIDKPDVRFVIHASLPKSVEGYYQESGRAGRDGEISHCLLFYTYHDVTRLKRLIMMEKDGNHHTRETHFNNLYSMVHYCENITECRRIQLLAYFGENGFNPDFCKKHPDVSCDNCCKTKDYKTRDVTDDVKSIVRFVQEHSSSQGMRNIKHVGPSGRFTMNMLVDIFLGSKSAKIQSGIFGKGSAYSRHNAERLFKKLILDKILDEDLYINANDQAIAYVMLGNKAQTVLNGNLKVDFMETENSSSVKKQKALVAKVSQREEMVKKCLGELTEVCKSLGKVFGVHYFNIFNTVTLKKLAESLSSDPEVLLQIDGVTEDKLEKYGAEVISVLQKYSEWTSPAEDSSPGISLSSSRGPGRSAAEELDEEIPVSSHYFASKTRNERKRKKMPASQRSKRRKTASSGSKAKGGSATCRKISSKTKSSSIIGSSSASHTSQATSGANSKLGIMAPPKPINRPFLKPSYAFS
APE1 inh-1 – qHTS Assay for Inhibitors of the Human Apurinic/apyrimidinic Endonuclease 1 (APE1); AID 2517, 2012; 350,000 tested, 0.35% active; DNA repair nuclease/redox regulator APEX1 (Homo sapiens), P27695; Potency, µM (doses to about 65.8 µM), usual class: inhibitors; recombinant APE1, TAMRA/BHQ-2 abasic DNA cleavage fluorescence; note: nearly all actives have a fitted effect of over 55% in size
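Enzyme (0.75 nM final) and test compound are incubated 15 min at room temperature before adding 50 nM quenched THF abasic-site duplex. Cleavage dequenches TAMRA, followed at 525/598 nm over three reads one minute apart.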
L3MBTL1 inh – qHTS Assay for the Inhibitors of L3MBTL1; 230,000 tested, 0.66% active; AID 485360, 2010; Potency, µM (highest dose often 57.1 µM), hits mostly inhibitors; AlphaScreen L3MBTL1–H3K9me1 peptide binding; Lethal(3)malignant brain tumor-like protein 1 (Homo sapiens), Q9Y468; note: nearly all actives have a fitted effect of over 60% in size
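Displacement of a biotinylated histone H3(1-15) peptide monomethylated at Lys9 (75 nM) from L3MBTL1 (50 nM) was measured by AlphaScreen after a 30 min room-temperature compound incubation; cefsulodin titration served as intraplate control.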
FEN1 inh – qHTS Assay for the Inhibitors of Human Flap endonuclease 1 (FEN1) | P39748 | Recombinant FEN1 flap cleavage, fluorescence, 15 min | Potency, µM (titrated, usually from 114 µM), hits mostly inhibitors | 390,000 tested, 0.35% active | AID 588795, 2011; note: nearly all actives have a fitted effect of over 65% in size
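FEN1 at 10 nM, compound pretreatment for 15 min (room temperature), 50 nM final substrate to initiate; endpoint reads at 0 and 15 min; DMSO-only plates used as vehicle background.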
WRN inhibitor – qHTS for Inhibitors of WRN Helicase; Bifunctional 3'-5' exonuclease/ATP-dependent helicase WRN (Homo sapiens), Q14191; WRN helicase unwinding, fluorescent forked duplex, kinetic; Potency, µM (series often up to 114 µM), most hits filed as inhibitors; 360,000 tested, 0.46% active; AID 651768, 2012; note: nearly all actives have a fitted effect of over 55% in size
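Fluorescence dequenching readout, ex 525 nm/em 598 nm, kinetic mode: forked duplex DNA (100 nM final) with adjacent fluorophore and quencher unwound by WRN (20 nM final) with 2 mM ATP. Compound preincubation 15 min, room temperature.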
APE1 dye cs – Counterscreen for APE1 Inhibitors: Fluorescent Dye Displacement Assay | shares compounds with APE1 inh-1 | 480 tested, 7% active | DNA fluorescent dye displacement counterscreen, fluorescence | Potency, µM (titrated, usually from 28.5 µM), hits mostly inhibitors;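 note: loss of thiazole orange fluorescence as the dye is displaced from duplex DNA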
EndoIV counter – Counterscreen for APE1 Inhibitors: qHTS Assay for Inhibitors of Endonuclease IV; shares compounds with APE1 inh-1; E. coli Endo IV, fluorogenic AP-site DNA cleavage; Potency, µM (titrated, usually from 27.1 µM), most hits filed as inhibitors; 560 tested, 4% active; AID 2565, 2010
APE1 inh-2 – Confirmation qHTS Assay for Inhibitors of the Human Apurinic/apyrimidinic Endonuclease 1 (APE1) | shares compounds with APE1 inh-1 | purified APE1, fluorogenic abasic-site DNA cleavage | Potency, µM (series often up to 57.1 µM), hits mostly inhibitors | 750 tested, 44% active; note: nearly all actives have a fitted effect of over 30% in size
APE1 FP inh – qHTS FP-Based Assay for Inhibitors of the Human Apurinic/apyrimidinic Endonuclease 1 (APE1). shares compounds with APE1 inh-1. APE1 binding to TAMRA-labelled double-stranded DNA, fluorescence polarization displacement. Potency, µM (series often up to 28.5 µM), usual class: inhibitors. 480 tested, 7% active. AID 2573, 2010
Hits are given with their value; 0 = inactive; ? = inconclusive; - = not tested or not shown; [ ] = dose if it differs, or a comment. Calls come from the whole dose curve; as a rule, active = well fitted curve in the direction sought with a large enough effect; inconclusive = small, poorly fitted or top-dose-only effect, or another doubt; inactive = no such curve, though single readings can be large; an effect the other way counts as inactive or inconclusive.

SMILES	RECQ1 inh	BLM helicase inh	APE1 inh-1	L3MBTL1 inh	FEN1 inh	WRN inhibitor	others
O=C(O)C1CC=CCC1C(=O)Nc1ccccc1 (stereo not given)	0	0	0	-	0	0	APE1 inh-2=0
CC(=O)C1=C(O)C(=O)N(Cc2ccccc2)C1c1ccco1 (stereo not given)	0	0	1µM	0	0	0	APE1 dye cs=0;EndoIV counter=0;APE1 inh-2=?;APE1 FP inh=0
O=C1c2ccccc2C(=O)C1(O)O	31.6µM	-	?	?	-	-
Cc1ccc(Nc2ccc(N3CCN(C(=O)c4ccc([N+](=O)[O-])cc4Cl)CC3)nn2)cc1	-	0	-	-	0	-
O=c1cnc2cnc(N3CCNCC3)nc2n1Cc1ccc(F)cc1	0	0	0	-	-	-
COc1ccc(-c2coc3c(C)c4oc(=O)c(CCC(=O)O)c(C)c4cc23)cc1	-	0	0	-	0	?
O=[N+]([O-])O[C@@H]1CO[C@H]2[C@@H]1OC[C@@H]2O	-	-	0	-	-	-
COc1ccc(C2c3c(ncn(CCCN4CCOCC4)c3=N)Oc3ccc4ccccc4c32)cc1OC (stereo not given)	0	0	0	0	?	0
COc1ccc(NS(=O)(=O)c2ccc(O)c(C(=O)OCC(=O)NC(C)C3CC4CCC3C4)c2)cc1 (stereo not given)	0	0	22µM	0	0	0	APE1 dye cs=?;EndoIV counter=0;APE1 inh-2=?;APE1 FP inh=?
CCN(CC)CCCn1c(-c2ccccc2)nc2c(NCCOC)nc(C)nc21	0	0	0	-	-	-
CC(=O)Nc1ccc(SCC(CC(C)C)N2CCN(C)CCC2=O)cc1 (stereo not given)	0	0	0	-	0	-
N[C@H](C(=O)O)[C@@H]1CC(Cl)=NO1	-	-	0	-	-	-
Cc1ccc(C2(O)C(=O)c3ccccc3C2=O)c(O)c1C	?	0	0	0	0	0	APE1 inh-2=?
Cc1cc2c(NC(=O)Nc3ccc(C(C)(C)C)cc3)cccc2nn1	0	0	0	0	?	0
Cc1[nH]c(=O)[nH]c1C(=O)CCCCC(=O)O	0	0	0	0.35µM	0	0
CC1CCCN(CCCNC(=O)c2cc3c(Cl)nc4ccccc4c3s2)C1 (stereo not given)	0	0	0	-	50µM	0
CCCCc1ccc(NS(=O)(=O)c2ccc(N3CCCCS3(=O)=O)cc2)cc1	-	0	-	-	0	-
O=C(N/N=C/c1cc(Br)c(Br)o1)c1ccc2c(c1)OCCO2	?	0	31.6µM	?	0	?
CCC1=NNc2cccc3c(OC)ccc1c23	0	?	?	-	-	-	APE1 dye cs=?;EndoIV counter=0;APE1 inh-2=0;APE1 FP inh=0
Cc1ccnc(NS(=O)(=O)c2ccc(NC(=O)C3C4C=CC(C4)C3C(=O)O)cc2)n1 (stereo not given)	0	0	?	0	0	0	APE1 inh-2=0
O=C(CSc1nc2ccccc2[nH]1)NC1CCCC1	0	0	?	?	0	?	APE1 inh-2=40µM
COc1cc(OC)c2c(-c3ccccc3)cc(=O)oc2c1C(CC(=O)N1CCN(c2ccccc2)CC1)c1ccc2c(c1)OCO2 (stereo not given)	0	0	?	-	-	-	APE1 dye cs=0;EndoIV counter=0;APE1 inh-2=13µM;APE1 FP inh=0
O=C1/C(=C/c2ccco2)SC(=S)N1CC1CCCO1 (stereo not given)	22µM	0	10µM	16µM	0	?	APE1 dye cs=0;EndoIV counter=0;APE1 inh-2=7.9µM;APE1 FP inh=0
CCOC(=O)N1CCN(C(=O)C2CCC(=O)N(Cc3ccc(Cl)cc3)C2)CC1 (stereo not given)	-	0	0	-	0	0
CN(C)c1ccc(/C=C2\CCC/C(=C\c3ccccc3)C2=O)cc1	0	0	0	0	0	50µM
SMILES	RECQ1 inh	BLM helicase inh	APE1 inh-1	L3MBTL1 inh	FEN1 inh	WRN inhibitor	others
COCCNC(=O)Cn1nc(C)c2c(C)n(-c3ccc(C)cc3)nc2c1=O	-	0	-	-	0	-
CC[N+]1(C)CCC(O)(/C=C/c2ccccc2)C(C(=O)/C=C/c2ccccc2)C1 (stereo not given)	-	-	-	-	0	11µM
O=C(O)Cc1ccc(NC(=O)C2CC=CCC2C(=O)O)cc1 (stereo not given)	0	0	20µM	?	-	-	APE1 inh-2=0
COc1ccc(-c2nnc3ccc(SCC(=O)NCc4ccco4)nn23)cc1	0	0	?	0	0	0	APE1 inh-2=0
COCCNC(=O)C[C@H]1C[C@H]2c3cc(NS(=O)(=O)c4ccc(F)cc4)ccc3O[C@H]2[C@H](CO)O1	-	-	-	-	-	0
CNc1ccc(/C=C/C(=O)c2ccc3c(c2)OCCO3)cc1[N+](=O)[O-]	0	0	?	?	0	0
O=C1CCC/C(=N\NC(=O)c2ccc(CSc3cccc4cccnc34)cc2)C1	28µM	0	0	?	0	0
Cc1ccc([N+](=O)[O-])cc1-c1ccc(/C=C(\C#N)c2[nH]nc(N)c2C#N)o1	32µM	?	?	0	?	?	APE1 dye cs=7.1µM;EndoIV counter=0;APE1 inh-2=7.1µM;APE1 FP inh=0
O=C(Cc1cccs1)N/N=C/C=C/c1ccco1	0	25µM	0	?	0	?
O=C1CNC(=O)/C1=C/c1ccc(O)cc1	0	0	0.89µM	0	0	0	APE1 dye cs=0;EndoIV counter=0;APE1 inh-2=?;APE1 FP inh=0
O=C(O)CCC(=O)N1CCc2cc(S(=O)(=O)NCc3ccc(F)cc3)ccc21	-	0	-	-	0	-
Cc1cc(/C=N/NC(=O)c2cccc(N(C)C)c2)c(C)n1-c1cc(C(=O)O)cc(C(=O)O)c1	0	0	28µM	-	?	?	APE1 dye cs=0;EndoIV counter=0;APE1 inh-2=?;APE1 FP inh=0
COc1ccc2c([N+](=O)[O-])c(N3CCOCC3)[nH]c2c1	-	-	-	-	-	0
N#C/C(=C/c1ccc(-c2cc(C(=O)O)cc(C(=O)O)c2)o1)c1nc2ccccc2s1	?	0	?	-	-	-	APE1 dye cs=?;EndoIV counter=?;APE1 inh-2=14µM;APE1 FP inh=0
COc1cc2nc(N3CCCCC3)nc(NC3CCN(Cc4ccccc4)CC3)c2cc1OC	-	-	-	-	40µM	-
COc1ccc(CN2CCN(C(=O)c3c(-c4ccccc4)noc3C)CC2)cc1F	-	-	0	0	0	0
